# In the supplement of paper PMC6555819:
# How the values were obtained:
# Assay in all cases: PBM binding z-score (relative to random genomic background probes); higher = stronger binding; sequences stand for … in GC…GCGATTGACAGCGTAGAATGAAGG
# [1] = test system: FXR:RXRa (NR concentration 270 nM, RXRa partner concentration 90 nM)
# Method in brief: (§1)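 Binding buffer was PBS pH 7.4 with 2% milk, 0.02% Triton X-100, 1 mM DTT, 0.2 mg/mL BSA and 0.4 mg/ml salmon testes DNA. In it, ligand-free nuclear receptor dimers were incubated 1 h on custom Agilent 4×180K protein-binding microarrays carrying double-stranded probes. Antibodies against each partner (one per run) detected binding, and z-scores were calculated against random background probes after regression normalization of scanned fluorescence.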
# [2] = test system: LXRa:RXRa (NR concentration 270 nM, RXRa partner concentration 90 nM)
# Method in brief: as §1
# [3] = test system: LXRa homodimer (NR concentration 270 nM)
# Method in brief: as §1
# [4] = test system: LXRb:RXRa (NR concentration 270 nM, RXRa partner concentration 90 nM)
# Method in brief: as §1
# [5] = test system: LXRb homodimer (NR concentration 270 nM)
# Method in brief: as §1
# [6] = test system: PPARa:RXRa (NR concentration 270 nM, RXRa partner concentration 90 nM)
# Method in brief: as §1
# [7] = test system: PPARg:RXRa (NR concentration 180 nM, RXRa partner concentration 90 nM)
# Method in brief: as §1
# [8] = test system: PPARg:RXRa 270nM:90nM, anti-RXR (NR concentration 270 nM, RXRa partner concentration 90 nM)
# Method in brief: as §1
# [9] = test system: PPARg:RXRa 30nM:10nM, anti-RXR (NR concentration 30 nM, RXRa partner concentration 10 nM)
# Method in brief: as §1
# [10] = test system: PPARg:RXRa 90nM:30nM, anti-RXR (NR concentration 90 nM, RXRa partner concentration 30 nM)
# Method in brief: as §1
# [11] = test system: PPARg:RXRa DBDmut IVT, anti-RXR (DBD mutation: RXRa K156A/R161A, NR concentration 270 nM, RXRa partner concentration 90 nM)
# Method in brief: as §1
# [12] = test system: PPARg:RXRa IVT, anti-PPARg (NR concentration 270 nM, RXRa partner concentration 90 nM)
# Method in brief: as §1
# [13] = test system: PPARg DBDmut:RXRa IVT, anti-PPARg (DBD mutation: PPARg1 K132A/R137A, NR concentration 270 nM, RXRa partner concentration 90 nM)
# Method in brief: as §1
# [14] = test system: PPARg DBDmut IVT, anti-PPARg (DBD mutation: PPARg1 K132A/R137A, NR concentration 270 nM)
# Method in brief: as §1
# [15] = test system: PPARg homodimer (NR concentration 180 nM)
# Method in brief: as §1
# [16] = test system: PXR:RXRa (NR concentration 270 nM, RXRa partner concentration 90 nM)
# Method in brief: as §1
# [17] = test system: PXR homodimer (NR concentration 270 nM)
# Method in brief: as §1
# [18] = test system: RARa:RXR (NR concentration 270 nM, RXRa partner concentration 90 nM)
# Method in brief: as §1
# [19] = test system: RARa homodimer (NR concentration 270 nM)
# Method in brief: as §1
# [20] = test system: RARb:RXRa (NR concentration 270 nM, RXRa partner concentration 90 nM)
# Method in brief: as §1
Sequence,PBM binding z-score [1],PBM binding z-score [2],PBM binding z-score [3],PBM binding z-score [4],PBM binding z-score [5],PBM binding z-score [6],PBM binding z-score [7],PBM binding z-score [8],PBM binding z-score [9],PBM binding z-score [10],PBM binding z-score [11],PBM binding z-score [12],PBM binding z-score [13],PBM binding z-score [14],PBM binding z-score [15],PBM binding z-score [16],PBM binding z-score [17],PBM binding z-score [18],PBM binding z-score [19],PBM binding z-score [20]
ACAGACAGGTGATGAAGGTAACGCAGGCTATCAT,-0.062,-0.206,-0.481,-0.283,-0.516,-0.00302,0.871,0.114,-0.0221,0.00481,-0.0406,0.365,-0.0492,0.0429,-0.243,-0.376,0.103,-0.27,-0.271,0.179
ATCTCTAGGTAAACGTTCAGTGAATCCCGAGGAT,-0.236,-0.144,-0.301,-0.282,0.657,0.613,1.14,2.17,1.01,1.75,3.11,2.05,0.531,0.761,0.198,-0.434,-0.237,-0.544,-0.155,0.26
CAACCTAGGTCACAGAGGTCAAAGTCCGTGCGTA,7.56,6.89,7.7,6.74,2.06,6.1,7.27,6.89,3.63,6.19,5.47,5.9,0.378,-0.0572,6.18,6.95,12.5,7.87,2.8,5.39
GATACAGGATCAAGGCCAGAGTACGCGTATTGAT,-0.429,-0.625,-0.269,-0.535,-0.452,-0.133,0.979,0.356,0.0722,0.052,-0.344,-0.0749,0.581,0.288,-0.0406,-0.253,-0.0263,-0.382,-0.179,0.164
TAGCCTAGGTCAGATCGGGCCAGTATTCGCTATA,2.53,1.19,-0.155,0.7,-0.147,1.71,0.0951,0.687,-0.284,-0.025,0.568,1.66,-0.683,-1.02,0.109,1.28,-0.946,0.894,-0.762,3.14
CCTAGTTGGTCAGGAGGTCACACAACGGATATGA,3.71,3.52,1.69,3.53,0.623,4.25,3.47,4.16,1.47,3.3,1.95,3.66,0.747,0.329,3.64,4.16,1.53,4.94,2.05,3.63
ATCTCTAGGTAACCAATTTCAGTGAATGCCGAAC,0.444,0.64,0.561,0.348,1.28,0.596,0.441,0.547,0.162,0.306,3.89,2.94,1.28,1.42,0.77,0.453,0.601,0.264,0.959,0.458
CGAACGAGGGCATGAGTTGCTAGCAAATGCCGAT,0.106,0.132,-0.624,0.0886,-1.12,1.35,1.1,1.52,0.000453,0.931,3.04,1.87,-0.188,-0.705,-0.0181,0.336,-0.327,0.293,-0.816,1.82
ACTATTAGTTGCGACGAGGGCAACCGATAGGTTG,0.025,-0.176,-0.51,-0.131,-0.0376,0.201,0.576,0.00262,-0.168,0.0381,-0.375,0.286,0.385,0.517,0.166,0.401,-0.0266,0.277,0.0553,0.852
TCTTGTAGACCAAGCAGGTTAAGAAAGCCTGAGT,0.286,0.184,-0.371,-0.086,-0.534,0.881,-0.307,1.12,2.54,1.77,1.69,0.677,-0.0357,-0.21,-0.226,0.504,0.118,0.56,-0.3,0.219
ACTCGGAGGACAATGGTCAGAGCTACGCCAGTGA,-0.187,-0.512,-0.435,-0.708,-0.881,-0.704,0.723,0.466,-0.281,-0.00366,-0.21,-0.421,-1.67,-0.609,-0.576,-0.593,-0.561,-0.488,-0.119,1.23
CCTGCTCGGTCATGGTCAGCTAATCTACAGTATG,0.209,0.33,0.0504,-0.0325,-0.00908,0.0849,0.0527,-0.261,-0.454,-0.32,0.829,0.464,-0.762,-0.953,-0.491,-0.351,-0.822,-0.293,-0.596,2.46
CGTCCAGGGTCAAGGTCAGTGAAAGAGACTCGAA,7.27,4.72,0.165,4.58,-0.131,6.04,6.91,6.41,3.27,5.71,1.82,4.14,0.455,0.241,3.01,4.77,0.845,5.13,1.53,5.23
CGTCCAAGGTCAGCAGGTCCGTGAAAGCGACGTG,4.81,3.09,-0.42,2.19,-0.0479,4.13,2.24,3.15,0.0631,1.82,2.55,2.38,-0.178,-1.09,1.99,2.47,0.631,3.08,0.18,4.86
